Test results published in the supplement of paper PMC4022240.
± gives the standard deviation.

What was measured:
Experiment in all cases: peptide microarray binding signal (635 nm), min-max normalized on array (fraction of array maximum); higher = stronger binding
[1] = target: T1, HaloTag-ATRX ADD domain (163-292)
T1 chain: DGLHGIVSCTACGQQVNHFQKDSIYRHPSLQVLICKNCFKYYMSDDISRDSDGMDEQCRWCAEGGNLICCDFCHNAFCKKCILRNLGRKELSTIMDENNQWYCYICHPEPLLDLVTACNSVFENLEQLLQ
Method in brief: (§1)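 Within each library, mean intensities of triplicate spots were min-max scaled to give the binding signal. The spots were histone 13-mer peptide–cellulose conjugates on nitrocellulose with a Cy3 tracer, blocked overnight at 4°C. They were then probed for 1 h at 4°C using biotin-labelled HaloTag reader fusions (10 nM to 1 μM) with streptavidin-Alexa Fluor 647 or rabbit histone antibodies (1:10,000 to 1:2,000) with anti-rabbit Alexa 647, and scanned at 635 nm for signal and 532 nm for misprints on an Axon GenePix 4000B.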

[2] = target: HaloTag-ING2 PHD (mouse Ing2 200-280)
Method in brief: as §1

[3] = target: anti-H3K4me3 antibody ab8580
Method in brief: as §1

[4] = target: anti-H3K9me3 antibody ab8898
Method in brief: as §1

[5] = peptide region: H4 8-19, peptide modifications: H4K16ac, binder concentration: 1:2,000 dilution
[6] = peptide region: H4 8-19, peptide modifications: H4K16ac, binder concentration: 1:10,000 dilution
[7] = peptide region: H4 1-13, peptide modifications: H4S1ph H4R3me2a, binder concentration: 1:2,000 dilution
[8] = peptide region: H4 1-13, peptide modifications: H4S1ph H4R3me2a, binder concentration: 1:10,000 dilution
[9] = peptide region: H4 8-19, peptide modifications: H4R17cit, binder concentration: 1:2,000 dilution
[10] = peptide region: H4 8-19, peptide modifications: H4R17cit, binder concentration: 1:10,000 dilution
[11] = peptide region: H4 1-13, peptide modifications: H4S1ph H4R3me1, binder concentration: 1:2,000 dilution
[12] = peptide region: H4 1-13, peptide modifications: H4S1ph H4R3me1, binder concentration: 1:10,000 dilution
[13] = peptide region: H4 8-19, peptide modifications: H4K12ac H4K16ac, binder concentration: 1:2,000 dilution
[14] = peptide region: H4 8-19, peptide modifications: H4K12ac H4K16ac, binder concentration: 1:10,000 dilution
[15] = peptide region: H4 1-13, peptide modifications: H4S1ph H4R3me2s, binder concentration: 1:2,000 dilution
[16] = peptide region: H4 1-13, peptide modifications: H4S1ph H4R3me2s, binder concentration: 1:10,000 dilution
[17] = peptide region: H4 8-19, binder concentration: 1:2,000 dilution
[18] = peptide region: H4 8-19, binder concentration: 1:10,000 dilution
[19] = peptide region: H4 8-19, peptide modifications: H4K8ac H4K12ac, binder concentration: 1:2,000 dilution
[20] = peptide region: H4 8-19, peptide modifications: H4K8ac H4K12ac, binder concentration: 1:10,000 dilution
[21] = peptide region: H4 1-13, peptide modifications: H4S1ph H4K12ac, binder concentration: 1:2,000 dilution
[22] = peptide region: H4 1-13, peptide modifications: H4S1ph H4K12ac, binder concentration: 1:10,000 dilution
[23] = peptide region: H4 1-13, peptide modifications: H4S1ph H4R3cit, binder concentration: 1:2,000 dilution
[24] = peptide region: H4 1-13, peptide modifications: H4S1ph H4R3cit, binder concentration: 1:10,000 dilution

KGLGKGGAKRHRK [H4 8-19 K G L G K G G A Kac R H R K]
peptide microarray binding signal ([1]; peptide region: H4 8-19, peptide modifications: H4K16ac, binder concentration: 50 nM): 0.00483 ± 0.00015 | peptide microarray binding signal ([1]; peptide region: H4 8-19, peptide modifications: H4K16ac, binder concentration: 500 nM): 0.0126 ± 0.00055 | peptide microarray binding signal ([2]; peptide region: H4 8-19, peptide modifications: H4K16ac, binder concentration: 10 nM): 0.00388 ± 8.9e-05 | peptide microarray binding signal ([2]; peptide region: H4 8-19, peptide modifications: H4K16ac, binder concentration: 100 nM): 0.0106 ± 0.0026 | peptide microarray binding signal [3, 5]: 0.00238 ± 0.00047 | peptide microarray binding signal [3, 6]: 0.002 ± 4.9e-05 | peptide microarray binding signal [4, 5]: 0.00181 ± 6e-05 | peptide microarray binding signal [4, 6]: 0.00127 ± 3.4e-05

SGRGKGGKGLGKG [H4 1-13 Sph G Rme2a G K G G K G L G K G]
peptide microarray binding signal ([1]; peptide region: H4 1-13, peptide modifications: H4S1ph H4R3me2a, binder concentration: 50 nM): 0.00605 ± 0.001 | peptide microarray binding signal ([1]; peptide region: H4 1-13, peptide modifications: H4S1ph H4R3me2a, binder concentration: 500 nM): 0.0165 ± 0.0018 | peptide microarray binding signal ([2]; peptide region: H4 1-13, peptide modifications: H4S1ph H4R3me2a, binder concentration: 10 nM): 0.00334 ± 4.8e-05 | peptide microarray binding signal ([2]; peptide region: H4 1-13, peptide modifications: H4S1ph H4R3me2a, binder concentration: 100 nM): 0.00794 ± 0.0014 | peptide microarray binding signal [3, 7]: 0.00225 ± 0.00023 | peptide microarray binding signal [3, 8]: 0.00194 ± 6.3e-05 | peptide microarray binding signal [4, 7]: 0.000982 ± 4.2e-05 | peptide microarray binding signal [4, 8]: 0.00104 ± 1.1e-05

KGLGKGGAKRHRK [H4 8-19 K G L G K G G A K Rcit H R K]
peptide microarray binding signal ([1]; peptide region: H4 8-19, peptide modifications: H4R17cit, binder concentration: 50 nM): 0.0003448 ± 3.2e-06 | peptide microarray binding signal ([1]; peptide region: H4 8-19, peptide modifications: H4R17cit, binder concentration: 500 nM): 0.000381 ± 4e-06 | peptide microarray binding signal ([2]; peptide region: H4 8-19, peptide modifications: H4R17cit, binder concentration: 10 nM): 0.00191 ± 4e-05 | peptide microarray binding signal ([2]; peptide region: H4 8-19, peptide modifications: H4R17cit, binder concentration: 100 nM): 0.000354 ± 4.1e-06 | peptide microarray binding signal [3, 9]: 7.55e-05 ± 8.5e-07 | peptide microarray binding signal [3, 10]: 0.000685 ± 1.5e-05 | peptide microarray binding signal [4, 9]: 3.02e-05 ± 3.4e-07 | peptide microarray binding signal [4, 10]: 0

SGRGKGGKGLGKG [H4 1-13 Sph G Rme G K G G K G L G K G]
peptide microarray binding signal ([1]; peptide region: H4 1-13, peptide modifications: H4S1ph H4R3me1, binder concentration: 50 nM): 0.00467 ± 0.00075 | peptide microarray binding signal ([1]; peptide region: H4 1-13, peptide modifications: H4S1ph H4R3me1, binder concentration: 500 nM): 0.0107 ± 0.00059 | peptide microarray binding signal ([2]; peptide region: H4 1-13, peptide modifications: H4S1ph H4R3me1, binder concentration: 10 nM): 0.00149 | peptide microarray binding signal ([2]; peptide region: H4 1-13, peptide modifications: H4S1ph H4R3me1, binder concentration: 100 nM): 0.00276 ± 6.8e-05 | peptide microarray binding signal [3, 11]: 0.000132 ± 1.5e-06 | peptide microarray binding signal [3, 12]: 0.000742 ± 1.3e-05 | peptide microarray binding signal [4, 11]: 0.000347 ± 7e-06 | peptide microarray binding signal [4, 12]: 0.000577 ± 1.2e-05

KGLGKGGAKRHRK [H4 8-19 K G L G Kac G G A Kac R H R K]
peptide microarray binding signal ([1]; peptide region: H4 8-19, peptide modifications: H4K12ac H4K16ac, binder concentration: 50 nM): 0.000188 ± 6.2e-06 | peptide microarray binding signal ([1]; peptide region: H4 8-19, peptide modifications: H4K12ac H4K16ac, binder concentration: 500 nM): 0.000333 ± 1.3e-05 | peptide microarray binding signal ([2]; peptide region: H4 8-19, peptide modifications: H4K12ac H4K16ac, binder concentration: 10 nM): 0.00215 ± 0.00035 | peptide microarray binding signal ([2]; peptide region: H4 8-19, peptide modifications: H4K12ac H4K16ac, binder concentration: 100 nM): 0.000142 ± 1.7e-06 | peptide microarray binding signal [3, 13]: 0 | peptide microarray binding signal [3, 14]: 5.71e-05 | peptide microarray binding signal [4, 13]: 0 | peptide microarray binding signal [4, 14]: 0

SGRGKGGKGLGKG [H4 1-13 Sph G Rme2s G K G G K G L G K G]
peptide microarray binding signal ([1]; peptide region: H4 1-13, peptide modifications: H4S1ph H4R3me2s, binder concentration: 50 nM): 0.0052 ± 0.0008 | peptide microarray binding signal ([1]; peptide region: H4 1-13, peptide modifications: H4S1ph H4R3me2s, binder concentration: 500 nM): 0.00852 ± 0.00024 | peptide microarray binding signal ([2]; peptide region: H4 1-13, peptide modifications: H4S1ph H4R3me2s, binder concentration: 10 nM): 0.00346 ± 0.00014 | peptide microarray binding signal ([2]; peptide region: H4 1-13, peptide modifications: H4S1ph H4R3me2s, binder concentration: 100 nM): 0.00865 ± 0.00015 | peptide microarray binding signal [3, 15]: 0.00119 ± 0.0001 | peptide microarray binding signal [3, 16]: 0.0012 ± 1.2e-05 | peptide microarray binding signal [4, 15]: 0.000408 ± 1.8e-05 | peptide microarray binding signal [4, 16]: 0.000923 ± 9.6e-06

KGLGKGGAKRHRK [H4 8-19 K G L G K G G A K R H R K]
peptide microarray binding signal ([1]; peptide region: H4 8-19, binder concentration: 50 nM): 0.00495 ± 5.5e-05 | peptide microarray binding signal ([1]; peptide region: H4 8-19, binder concentration: 500 nM): 0.0131 ± 0.0015 | peptide microarray binding signal ([2]; peptide region: H4 8-19, binder concentration: 10 nM): 0.00466 ± 0.00021 | peptide microarray binding signal ([2]; peptide region: H4 8-19, binder concentration: 100 nM): 0.0136 ± 0.0014 | peptide microarray binding signal [3, 17]: 0.000793 ± 4.3e-05 | peptide microarray binding signal [3, 18]: 0.00154 ± 3e-05 | peptide microarray binding signal [4, 17]: 0.000529 ± 1.3e-05 | peptide microarray binding signal [4, 18]: 0.0011 ± 1.1e-05

KGLGKGGAKRHRK [H4 8-19 Kac G L G Kac G G A K R H R K]
peptide microarray binding signal ([1]; peptide region: H4 8-19, peptide modifications: H4K8ac H4K12ac, binder concentration: 50 nM): 0.000251 ± 1.2e-05 | peptide microarray binding signal ([1]; peptide region: H4 8-19, peptide modifications: H4K8ac H4K12ac, binder concentration: 500 nM): 0.000143 ± 2.7e-06 | peptide microarray binding signal ([2]; peptide region: H4 8-19, peptide modifications: H4K8ac H4K12ac, binder concentration: 10 nM): 0.00567 ± 0.0013 | peptide microarray binding signal ([2]; peptide region: H4 8-19, peptide modifications: H4K8ac H4K12ac, binder concentration: 100 nM): 0.000496 | peptide microarray binding signal [3, 19]: 0.000113 | peptide microarray binding signal [3, 20]: 0.00165 ± 0.00042 | peptide microarray binding signal [4, 19]: 6.04e-05 ± 6.8e-07 | peptide microarray binding signal [4, 20]: 5.77e-05 ± 6.6e-07

SGRGKGGKGLGKG [H4 1-13 Sph G R G K G G K G L G Kac G]
peptide microarray binding signal ([1]; peptide region: H4 1-13, peptide modifications: H4S1ph H4K12ac, binder concentration: 50 nM): 0.00392 ± 0.00035 | peptide microarray binding signal ([1]; peptide region: H4 1-13, peptide modifications: H4S1ph H4K12ac, binder concentration: 500 nM): 0.0105 ± 0.00038 | peptide microarray binding signal ([2]; peptide region: H4 1-13, peptide modifications: H4S1ph H4K12ac, binder concentration: 10 nM): 0.00269 ± 6.6e-05 | peptide microarray binding signal ([2]; peptide region: H4 1-13, peptide modifications: H4S1ph H4K12ac, binder concentration: 100 nM): 0.00893 ± 0.00049 | peptide microarray binding signal [3, 21]: 0.000378 ± 1e-05 | peptide microarray binding signal [3, 22]: 0.000742 ± 1.3e-05 | peptide microarray binding signal [4, 21]: 0.000649 ± 0.00018 | peptide microarray binding signal [4, 22]: 0.00075 ± 7.9e-06

SGRGKGGKGLGKG [H4 1-13 Sph G Rcit G K G G K G L G K G]
peptide microarray binding signal ([1]; peptide region: H4 1-13, peptide modifications: H4S1ph H4R3cit, binder concentration: 50 nM): 0.00335 ± 0.00024 | peptide microarray binding signal ([1]; peptide region: H4 1-13, peptide modifications: H4S1ph H4R3cit, binder concentration: 500 nM): 0.00524 ± 0.00019 | peptide microarray binding signal ([2]; peptide region: H4 1-13, peptide modifications: H4S1ph H4R3cit, binder concentration: 10 nM): 0.00281 ± 4.1e-05 | peptide microarray binding signal ([2]; peptide region: H4 1-13, peptide modifications: H4S1ph H4R3cit, binder concentration: 100 nM): 0.00418 ± 0.0002 | peptide microarray binding signal [3, 23]: 0.000378 ± 3.9e-06 | peptide microarray binding signal [3, 24]: 0.000685 ± 7.2e-06 | peptide microarray binding signal [4, 23]: 0.000136 | peptide microarray binding signal [4, 24]: 0.00121 ± 0.00012
